Measurements as given in PubChem BioAssay.

These compounds were tested against Pro-neuregulin-1, membrane-bound isoform (Homo sapiens) (UniProt Q02297) (assay: NRG1 binders on small-molecule microarrays, primary screen, psychiatric disease protein project, biochemical, small-molecule microarray, fluorescence 635/667 (AID 1075;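 note: score combines 667 nm spot fluorescence with signal to noise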)). Details: NRG1 binding, 635 nm fluorescence, higher = more signal.
Sequence of Pro-neuregulin-1, membrane-bound isoform (Homo sapiens) (Q02297 whole entry, looked up, canonical isoform): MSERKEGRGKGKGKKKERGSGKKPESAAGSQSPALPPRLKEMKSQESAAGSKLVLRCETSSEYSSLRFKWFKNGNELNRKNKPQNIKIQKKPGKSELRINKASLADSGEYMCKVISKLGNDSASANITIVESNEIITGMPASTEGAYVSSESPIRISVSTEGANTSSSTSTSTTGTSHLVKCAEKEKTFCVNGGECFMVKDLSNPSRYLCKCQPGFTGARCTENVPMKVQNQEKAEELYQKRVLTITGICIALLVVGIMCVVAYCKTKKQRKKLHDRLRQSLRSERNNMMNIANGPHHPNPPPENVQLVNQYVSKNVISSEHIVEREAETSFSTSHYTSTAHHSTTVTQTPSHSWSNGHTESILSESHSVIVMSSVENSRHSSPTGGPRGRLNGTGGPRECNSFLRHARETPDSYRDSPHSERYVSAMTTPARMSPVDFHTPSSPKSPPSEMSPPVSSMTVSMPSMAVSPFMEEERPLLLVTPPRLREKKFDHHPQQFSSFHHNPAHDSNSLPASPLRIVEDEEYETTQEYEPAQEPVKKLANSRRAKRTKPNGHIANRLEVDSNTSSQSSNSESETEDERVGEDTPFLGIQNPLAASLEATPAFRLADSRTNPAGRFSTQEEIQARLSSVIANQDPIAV

SMILES | composite z-score
O=C1C[C@@H](O)[C@@H](O)[C@@H]2[C@@H]3C(=O)N(Cc4ccccc4)C(=O)[C@@H]3CC[C@@H]12 | 0.205
CCN1C(=O)[C@H]2[C@H]3[C@H](O)[C@H](O)CC(=NOCC(C)C)[C@@H]3CC[C@H]2C1=O | 0.42
COC(=O)CC=C[C@@H](C)[C@@H](C=NOC[C@H]1O[C@H](c2ccccc2)C=C[C@@H]1Oc1ccc(OC)cc1)OC | -0.549
CC(CCN1CCc2nc(-c3ccccc3)c(-c3ccccc3)cc2C1)=NOC[C@@H](O)[C@H]1O[C@@H]2OC(C)(C)O[C@@H]2[C@H]1O | 0.609
O=C(NN=C1C[C@@H](O)[C@@H](O)[C@@H]2[C@@H]3C(=O)N(C4CCCCC4)C(=O)[C@@H]3CC[C@@H]12)OCc1ccccc1 | -0.32
COc1ccc(O[C@H]2C=C[C@@H](c3ccccc3)O[C@@H]2CON=C(C)CCC(=O)OC[C@H]2O[C@H](c3ccccc3)C=C[C@@H]2Oc2ccc(OC)cc2)cc1 | -0.496

These compounds were tested on Neuregulin-1 EGF-like domain (assay: binders of neuregulin-1 EGF-like domain, primary screen, biochemical, small-molecule microarray, 635 nm fluorescence (AID 1081;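 note: binding of the protein to compounds printed on small-molecule microarray slides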)). Details: small-molecule microarray binding, higher = more signal.

SMILES | composite z-score
CCOC(=O)NN=C1C[C@@H](O)[C@@H](O)[C@@H]2[C@@H]3C(=O)N([C@@H](C)c4ccccc4)C(=O)[C@@H]3CC[C@@H]12 | 0.11
COC(=O)[C@@H]1CC[C@H](C)[C@@H](c2ccc(C)cc2)N1C(=O)c1ccc(C=NO[C@@H](C)c2cn([C@H](CO)Cc3ccccc3)nn2)cc1 | 0.477
O=C1CCCC=C1C(O)CCOC(c1ccccc1)(c1ccccc1)c1ccccc1 (configuration not stated) | -0.132
COC(=O)CC=C[C@@H](C)[C@@H]1C=C[C@H](O)[C@@H](CO)O1 | -0.0778
C[C@@H](ON=C1[C@H]2CCn3c(=O)n(-c4ccccc4)c(=O)n3[C@H]2[C@H](O)[C@@H]2O[C@H]12)c1cn([C@@H]2COC[C@H]2O)nn1 | 0.261
CO[C@@H]1COC(=O)[C@H](CCSC)NC(=O)CC=C[C@@H](C)COC(=O)CCC[C@H]1C | 1.15
COc1cccc([C@@H]2Oc3ccc(OC)cc3C(=O)[C@H]2O)c1 | 1.04
C=CC1=C[C@H](O)[C@@H]2O[C@@H]2C12OCCCO2 | 0.35
CCOC(=O)NN=C1C[C@@H](O)[C@@H](O)[C@@H]2[C@@H]3C(=O)N(Cc4ccccc4)C(=O)[C@@H]3CC[C@H]12 | -0.699
COC(=O)[C@@H]1CC[C@H](C)[C@@H](c2ccc(C)cc2)N1C(=O)c1ccc(C=NO[C@H](C)c2cn([C@H](CO)Cc3ccccc3)nn2)cc1 | 1.12
COc1cc(O)c(C(=O)C=Cc2ccc3c(c2)OCO3)c(OC)c1 | -0.927
CCOC(=O)[C@H](CC(C)C)NC(=O)CCC1CC(OC(=O)NCc2cccc3ccccc23)CC2(CCCC(COC(=O)NCC3CCCCC3)O2)O1 (some centres not stated) | 0.907
Cc1cc2c(c(=O)o1)[C@@H](O)[C@H]1O[C@H]1C2=O | 0.239
Cc1ccc(S(=O)(=O)NC(CCc2ccccc2)CC(=O)C(C)(C)C)cc1 (configuration not stated) | 0.459
C[C@@H](c1ccccc1)N1C(=O)[C@H]2[C@H]3[C@H](O)[C@H](O)CC(=NO[C@@H]4O[C@H](CO)[C@@H](O)[C@H](O)[C@H]4O)[C@@H]3CC[C@H]2C1=O | 0.752
CCN1C(=O)[C@@H]2[C@H]3C(=CC[C@@H]2C1=O)C1(OCCCO1)[C@H]1O[C@H]1[C@H]3O | 1.19
CCOC(=O)[C@H](CC(C)C)NC(=O)CCC1CC(OC(=O)NCc2cccc3ccccc23)CC2(CCCC(COC(=O)NCCCN3CCCC3=O)O2)O1 (some centres not stated) | 0.953
CC(=O)OC[C@H]1OC(ON=CC[C@@H]2C=C[C@H](OC(C)=O)[C@@H](COC(C)=O)O2)[C@H](OC(C)=O)[C@@H](OC(C)=O)[C@@H]1OC(C)=O (some centres not stated) | -0.595

SMILES | composite z-score
COc1ccc(O[C@@H]2[C@H](O)CO[C@@H]2C=Cc2ccccc2)cc1 | 0.102
O=C1[C@H]2[C@H]3[C@H](O)[C@H](O)CC(=NOC[C@@H](O)COCc4ccco4)[C@H]3CC[C@H]2C(=O)N1C[C@@H]1CCCO1 | 1.15
CC(C)=CCCC(C)=CCON=C1C[C@@H](O)[C@@H](O)[C@@H]2[C@@H]3C(=O)N(C(C)(C)C)C(=O)[C@@H]3CC[C@@H]12 | 0.184
C#CCCCON=C1C[C@@H](O)[C@@H](O)[C@@H]2[C@@H]3C(=O)N(CCC(=O)OCC)C(=O)[C@@H]3CC[C@H]12 | 0.685
C[C@H]1CC[C@H]2C(=O)O[C@H](COc3ccc(C(C)(C)C)cc3)CN2[C@@H]1c1ccc(Br)cc1 | -0.536
CC(C)=CCCC(C)=CCON=C1C[C@@H](O)[C@@H](O)[C@@H]2[C@@H]3C(=O)N(c4cccc(Oc5ccccc5)c4)C(=O)[C@@H]3CC[C@@H]12 | 0.972
COc1ccc(O[C@H]2C=C[C@@H](c3ccccc3)O[C@@H]2COC(=O)CCC(C)=NOC(C)CN2CCCc3nc(C)c(C)cc32)cc1 (some centres not stated) | 0.967
COC(=O)[C@H](C)NC(=O)CCC1CC(OC(=O)NCc2cccc3ccccc23)CC2(CCCC(COC(=O)NCC(c3ccccc3)c3ccccc3)O2)O1 (some centres not stated) | 0.801
C=COC[C@@H]1CN2[C@@H](CC[C@@H](C)[C@@H]2c2ccc(Br)cc2)C(=O)O1 | 0.673
CCOC(=O)[C@H](CC(C)C)NC(=O)CCC1CC(OC(=O)NCc2cccc3ccccc23)CC2(CCCC(COC(=O)NCCC(C)C)O2)O1 (some centres not stated) | 0.602
CCOC(=O)[C@H](Cc1ccccc1)NC(=O)CCC1CC(OC(=O)NCCc2ccc(F)cc2)CC2(CCCC(COC(=O)NCCc3ccccc3OC)O2)O1 (some centres not stated) | 1.22
CO[C@H](C1CCCCC1)[C@H](C)C=CCC(=O)OCCCc1ccccc1 | -0.647
O=C1C[C@@H](O)[C@@H](O)[C@@H]2[C@@H]3C(=O)N(Cc4ccccc4)C(=O)[C@@H]3CC[C@@H]12 | 0.771
CCN1C(=O)[C@H]2[C@H]3[C@H](O)[C@H](O)CC(=NOCC(C)C)[C@@H]3CC[C@H]2C1=O | 0.336
COC(=O)CC=C[C@@H](C)[C@@H](C=NOC[C@H]1O[C@H](c2ccccc2)C=C[C@@H]1Oc1ccc(OC)cc1)OC | -0.282
CC(CCN1CCc2nc(-c3ccccc3)c(-c3ccccc3)cc2C1)=NOC[C@@H](O)[C@H]1O[C@@H]2OC(C)(C)O[C@@H]2[C@H]1O | 0.676
O=C(NN=C1C[C@@H](O)[C@@H](O)[C@@H]2[C@@H]3C(=O)N(C4CCCCC4)C(=O)[C@@H]3CC[C@@H]12)OCc1ccccc1 | -0.235
COc1ccc(O[C@H]2C=C[C@@H](c3ccccc3)O[C@@H]2CON=C(C)CCC(=O)OC[C@H]2O[C@H](c3ccccc3)C=C[C@@H]2Oc2ccc(OC)cc2)cc1 | -1.1
